Source: PubChem BioAssay (National Center for Advancing Translational Sciences (NCATS))
Rows were chosen to be rich in hits. Some 1.1% of all compounds tested hit in one or more screens of this group.
LDHA block – inhibitors of human lactate dehydrogenase A | P00338 | purified LDHA, NADH/diaphorase-resazurin fluorescence; active compounds read low | activity change, % (values are at about 110 or 230 µM) | 480,000 compounds, 0.15% hits | AID 1347041; in the data active means activity change below about -30%; inconclusive means mostly about -25% to -30%
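Remaining NADH was detected by diaphorase (0.133 mg/mL) converting 37 µM resazurin to fluorescent resorufin, read at 0 and 20 minutes. The preceding 5-minute room-temperature reaction used 2 nM LDHA, 0.2 mM sodium pyruvate and 0.06 mM NADH at pH 7.4.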
PI4K2A inh – PI4K2A (human) kinase inhibition; Q9BTU6; purified PI4K2A, ADP-Glo luminescence, 1 h; active compounds read low; activity change, negative = inhibition, % at 76.9 µM; 420,000 compounds, 0.13% hits; in the data active means activity change below about -50%; inconclusive means mostly about -30% to -49%
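PI4K2A activity was measured by ADP-Glo luminescence: enzyme (4 ug/mL stock) and phosphatidylinositol (1.2 mM stock) in Tris pH 7.5/MgCl2/EGTA/Triton X-100 buffer were reacted with ATP (300 microM stock) for one hour at ambient temperature.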
GALK inhibitor – blocks human galactokinase activity; P51570; Purified GALK, Kinase-Glo residual ATP luminescence; Potency, µM (doses to about 57.5 µM), usual class: inhibitors; 270,000 compounds, 0.007% hits; AID 1868
Target sequence (P51570 whole entry, looked up): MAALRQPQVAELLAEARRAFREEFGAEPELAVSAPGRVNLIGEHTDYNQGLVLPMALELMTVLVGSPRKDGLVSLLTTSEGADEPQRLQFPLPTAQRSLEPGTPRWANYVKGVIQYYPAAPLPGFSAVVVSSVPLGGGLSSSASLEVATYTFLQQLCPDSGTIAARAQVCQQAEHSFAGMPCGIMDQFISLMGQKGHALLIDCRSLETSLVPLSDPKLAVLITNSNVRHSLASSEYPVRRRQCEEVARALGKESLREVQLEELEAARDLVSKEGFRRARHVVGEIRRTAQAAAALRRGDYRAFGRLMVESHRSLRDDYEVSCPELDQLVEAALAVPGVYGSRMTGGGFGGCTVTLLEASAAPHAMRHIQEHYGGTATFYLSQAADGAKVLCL
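Human GALK (5 nM) with 35 uM ATP and 100 uM galactose in 20 mM HEPES pH 8.0, 5 mM MgCl2, 60 mM NaCl, 1 mM DTT, 0.01% BSA. After 1 h at room temperature, leftover ATP was read by Kinase-Glo Plus luminescence.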
rTrxR1 inhibitor – blocks rat thioredoxin reductase 1; O89049; recombinant rTrxR1, NADPH fluorescence consumption, selenite substrate; Potency, µM (doses to about 114 µM), actives largely listed as inhibitors; 390,000 compounds, 1% hits; AID 588453; further: nearly all actives have a fitted effect of over 65% in size
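Rat TrxR1 (90 nM in the dispensed reagent) was pre-reduced with 400 uM NADPH for 5 min at room temperature, then incubated with compound for 15 min. After 400 uM selenite was added, NADPH fluorescence (Ex 340/Em 450 nm) was followed for 8 min.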
TrxR1 substrate – substrates of rat thioredoxin reductase 1 | purified TrxR1 substrate turnover, NADPH consumption readout | Potency, µM (titrated, usually from 114 µM) | 390,000 compounds, 0.01% hits | AID 588456; further: nearly all actives have a fitted effect of over 50% in size
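Rat TrxR1, dispensed at 90 nM, was prereduced with 400 uM NADPH (final) for 5 min at ~22 deg C, then incubated with compound 15 min before 400 uM selenite. A first-read NADPH fluorescence drop versus no-compound background flagged substrates.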
a7 integrin act – activators of alpha7 integrin expression for muscular dystrophy | alpha7betagal myoblasts, beta-gal FDG fluorescence, 48 h | Potency, µM (highest dose often 38.3 µM), actives largely listed as activators | 350,000 compounds, 0.064% hits; further: nearly all actives have a fitted effect of over 60% in size
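alpha7betagal+/- myoblasts (passage 13, 250/well) treated 48 h at 37C with compounds at 1:260 dilution of DMSO stock. Lysed, then beta-galactosidase activity read as FDG fluorescence (ex 480/em 540) after 30 min, with pre-read for autofluorescence.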
Of the large screens only hits and unclear results are named; the others gave an inactive call; ! = a repeat was not active. Unless noted, the call rests on the fitted dose curve; in most records, active means well fitted curve in the direction sought with a large enough effect; inconclusive means small, poorly fitted or top-dose-only effect, or another doubt; inactive means no such curve, though single readings can be large; an effect the other way counts as inactive or inconclusive.

COc1ccc(NC(=O)CN2CCN(Cc3ccc4c(c3)OCO4)CC2)cc1OC	LDHA block -36.6
Cc1ccccc1NCc1ccc(O)c2ncccc12	rTrxR1 inhibitor 0.631µM
CC1=C(C(=O)Nc2ccccc2)C(c2ccc[nH]2)n2ncnc2N1 (stereo unspecified)	PI4K2A inh inconclusive, rTrxR1 inhibitor 40µM! (no result: GALK inhibitor, a7 integrin act)
Cc1ccc(-c2cnc3c(Nc4cccc(OC(F)(F)C(F)F)c4)nccn23)cc1	LDHA block -38.6 (no result: GALK inhibitor, rTrxR1 inhibitor, TrxR1 substrate, a7 integrin act)
Cc1ccc(/C=C/C(=O)Nc2cc(=O)n(C)c(=O)n2C)o1	rTrxR1 inhibitor 7.9µM
Cc1cc(NC(=O)CCOc2ccc(F)cc2)no1	rTrxR1 inhibitor 14.1µM
CCc1nnsc1C(=O)N(C)CCOc1ccc(C)cc1	none (no result: PI4K2A inh, GALK inhibitor, rTrxR1 inhibitor, TrxR1 substrate, a7 integrin act)
COc1ccc(S(=O)(=O)N2CCN(C(=O)NC3CC3)CC2)cc1	none (no result: PI4K2A inh, GALK inhibitor, rTrxR1 inhibitor, TrxR1 substrate, a7 integrin act)
Cc1csc(NC(=O)c2[nH]c3c(c2C)C(=O)CC(C)(C)C3)n1	none (no result: PI4K2A inh, GALK inhibitor, rTrxR1 inhibitor, TrxR1 substrate, a7 integrin act)
COC(=O)N1C(=O)[C@@](c2ccccc2)(C(C)C)N1C(=O)OC	rTrxR1 inhibitor 17.8µM (no result: GALK inhibitor)
CC(C(=O)N1CCc2ccccc21)N1CCN(c2ccccn2)CC1 (stereo unspecified)	none
COc1cc(SC#N)ccc1N=Cc1c(C)[nH]n(-c2cccc3ccccc23)c1=O	PI4K2A inh -53
Cc1ccc(/C=C/C(=O)Nc2nnc(C)s2)o1	rTrxR1 inhibitor 28µM
Oc1ccc(CNc2ccccc2Br)c2cccnc12	none (no result: GALK inhibitor, rTrxR1 inhibitor, TrxR1 substrate, a7 integrin act)
C/C(=N\O)C(=O)C(CN1CCCCC1)CN1CCCCC1	rTrxR1 inhibitor 0.45µM
Cc1cccc(C(=O)Nc2cccc3cccnc23)c1	none
COc1ccc(/C(O)=C2/C(=O)C(=O)N(CCN3CCOCC3)C2c2ccccn2)cc1OC (stereo unspecified)	rTrxR1 inhibitor 45µM
O=C(NCCSc1ccc(Cl)cc1)c1ccco1	none
O=C(CCc1ncc(-c2ccccc2)o1)N1CCc2ccccc21	none (no result: PI4K2A inh, GALK inhibitor, rTrxR1 inhibitor, TrxR1 substrate, a7 integrin act)
COc1ccc(-c2nc3ccccn3c2Cl)cc1	PI4K2A inh -51.7, a7 integrin act inconclusive
O=C(c1ccc([N+](=O)[O-])o1)N1CCN(c2nc3c(Cl)cccc3s2)CC1	rTrxR1 inhibitor 39.8µM (no result: GALK inhibitor)
CC(C)c1ccc(-c2nc3c([nH]2)c(=O)n(C)c(=O)n3C)cc1	none
CSc1ccc(C2CC(=O)Nc3c2cnn3-c2nc3ccccc3s2)cc1 (stereo unspecified)	none (no result: PI4K2A inh, GALK inhibitor, rTrxR1 inhibitor, TrxR1 substrate, a7 integrin act)
O=C1CSC(=S)N1/N=C/c1ccc2c(c1)OCCO2	rTrxR1 inhibitor 79.4µM
C=CCOc1ccc(/C(O)=C2/C(=O)C(=O)N(CCCN3CCOCC3)C2c2ccccc2)cc1 (stereo unspecified)	rTrxR1 inhibitor 25µM (no result: GALK inhibitor)
CSc1nc(-c2ccco2)nn1C(=O)c1ccccc1	rTrxR1 inhibitor 20µM
O=c1[nH]c(C2CCCN(S(=O)(=O)c3ccccc3)C2)nc2c1nnn2Cc1cccc(Cl)c1 (stereo unspecified)	a7 integrin act 4µM
S=c1[nH]nc(-c2cc(-c3ccccc3)n[nH]2)n1/N=C/c1ccc(Cl)c(Cl)c1	LDHA block -42
O=C(Cc1cccs1)Nc1c(NCC2CCCCC2)c2ccccc2oc1=O	none (no result: PI4K2A inh, GALK inhibitor, rTrxR1 inhibitor, TrxR1 substrate, a7 integrin act)
CCOc1ccc(C2/C(=C(\O)c3ccc4c(c3)OCCO4)C(=O)C(=O)N2CCCN2CCOCC2)cc1OC (stereo unspecified)	rTrxR1 inhibitor 50µM
Cc1ccc(C(=O)CS(=O)(=O)c2ccc(C)cc2)cc1	none (no result: PI4K2A inh, GALK inhibitor, rTrxR1 inhibitor, TrxR1 substrate, a7 integrin act)
O=C(CCSc1ccc(Cl)cc1)c1ccco1	rTrxR1 inhibitor 10µM
CCc1ccc2occ(CC(=O)Nc3c(C(=O)Nc4ccc(C)cc4)oc4ccccc34)c2c1	rTrxR1 inhibitor 89.1µM (no result: GALK inhibitor, a7 integrin act)
CCCSc1nc(O)c(C(c2ccc(OC)c(O)c2)c2c(O)nc(SCCC)n(C)c2=O)c(=O)n1C	rTrxR1 inhibitor 11.2µM
CC1=C(C(=O)Nc2ccccc2)C(c2ccccn2)n2ncnc2N1 (stereo unspecified)	none
COc1ccc(OC)c(-c2c3cc(O)c(=O)cc-3oc3cc(O)c(O)cc23)c1	PI4K2A inh -50.9
CSc1nc(-c2ccco2)nn1C(=O)c1ccc(C)cc1	rTrxR1 inhibitor 20µM
c1ccc(-c2ccccc2OCCOCCN2CCOCC2)cc1	LDHA block -45
O=C1C(Cl)=C(NCCN2CCCCC2)C(=O)c2ccccc21	rTrxR1 inhibitor 11.2µM
Cc1ccccc1C(=O)/C=C/c1cccnc1	none (no result: PI4K2A inh, GALK inhibitor, rTrxR1 inhibitor, TrxR1 substrate, a7 integrin act)
COc1ccc(C2(CNC(=O)c3cc(OC)c(OC)c(OC)c3)CCCC2)cc1OC	none (no result: GALK inhibitor)
Cc1ccc(C(=O)CCS(=O)(=O)c2ccc(Cl)cc2)cc1	rTrxR1 inhibitor 0.56µM
CC(=O)/C(CN1CCCCC1)=N\O	none
COc1cc(SC#N)ccc1N=Cc1c(C)[nH]n(-c2ccc(C)cc2C)c1=O	PI4K2A inh -54
Oc1ccc(CN2CCN(Cc3ccccc3)CC2)c2cccnc12	rTrxR1 inhibitor 14.1µM
COc1ccc(C2/C(=C(\O)c3ccc4c(c3)OCCO4)C(=O)C(=O)N2CCCN(C)C)c(OC)c1 (stereo unspecified)	rTrxR1 inhibitor 10µM
COC(=O)N1C(=O)[C@](c2ccc(Cl)cc2)(C(C)C)N1C(=O)OC	rTrxR1 inhibitor 7.94µM, a7 integrin act inconclusive (no result: GALK inhibitor)
C=CCNCCOCCOc1ccccc1-c1ccccc1	LDHA block -30
